Source: PubChem BioAssay
KCNQ2 enhance: KCNQ2 (rat) channel potentiation; B-score at 10 µM; O88943; CHO-K1 KCNQ2, FluxOR thallium flux fluorescence; stronger effect = higher value; AID 2239; 310,000 tested, 0.54% active;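 active = fluorescence ratio B-score at least 3 SD of library B-scores, with initial fluorescence B-score within 3 of them, cut at about 5.3 in these data; same plate scores as AID 2156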;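 also: B-score of peak minus minimum over baseline fluorescence ratio after K+ and Tl+ stimulus; positive B-score means potentiation of KCNQ2 with more thallium influx and brighter signal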
Target sequence (O88943 whole entry, looked up): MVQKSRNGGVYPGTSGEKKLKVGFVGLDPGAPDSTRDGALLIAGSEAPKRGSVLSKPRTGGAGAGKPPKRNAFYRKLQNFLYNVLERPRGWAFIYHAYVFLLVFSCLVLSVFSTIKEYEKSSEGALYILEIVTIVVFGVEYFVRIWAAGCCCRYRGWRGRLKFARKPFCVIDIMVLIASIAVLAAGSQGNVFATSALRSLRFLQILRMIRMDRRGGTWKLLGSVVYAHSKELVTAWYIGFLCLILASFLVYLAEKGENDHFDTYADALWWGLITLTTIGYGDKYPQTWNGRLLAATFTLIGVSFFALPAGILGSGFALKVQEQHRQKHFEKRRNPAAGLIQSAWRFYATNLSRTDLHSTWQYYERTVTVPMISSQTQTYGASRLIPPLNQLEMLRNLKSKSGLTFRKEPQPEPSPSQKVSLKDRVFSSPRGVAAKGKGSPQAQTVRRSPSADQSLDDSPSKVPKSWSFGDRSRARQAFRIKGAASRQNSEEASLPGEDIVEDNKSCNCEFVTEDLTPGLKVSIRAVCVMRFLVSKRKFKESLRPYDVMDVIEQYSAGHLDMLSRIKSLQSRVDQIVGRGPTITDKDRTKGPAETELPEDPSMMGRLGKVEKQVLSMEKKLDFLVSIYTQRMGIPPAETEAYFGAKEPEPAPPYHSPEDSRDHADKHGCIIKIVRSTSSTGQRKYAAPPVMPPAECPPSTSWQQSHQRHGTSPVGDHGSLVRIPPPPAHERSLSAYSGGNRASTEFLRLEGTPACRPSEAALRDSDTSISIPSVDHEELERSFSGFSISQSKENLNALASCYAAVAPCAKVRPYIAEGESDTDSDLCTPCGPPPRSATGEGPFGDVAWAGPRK
KCNQ2 inh: KCNQ2 (rat) channel inhibition; O88943; CHO-K1 KCNQ2, FluxOR thallium flux, 20 min; stronger effect = lower value; B-score at 10 µM; 310,000 tested, 1.1% active;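 active = fluorescence ratio B-score at most minus 3 library SDs, with starting brightness B-score within 2 library SDs, cut at about -5.5 in these data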
The depositor's hits bear a star. Rows were chosen to be rich in hits. Some 1.6% of all compounds tested hit in one or more screens of this group.

How did CCOc1ccc(C2=NNC(c3cccnc3)=Nc3ccc(OC)cc32)cc1 do in these assays?
KCNQ2 inh: inactive

What do the screens show for `CCCn1nc([N+](=O)[O-])c(C(C#N)c2nc3ccccc3o2)c(Cl)c1=O` (centres undefined)?
KCNQ2 inh: inactive

What do the screens show for `CC(C)N1CCc2c(sc(NC(=O)c3nc4ccccc4s3)c2C(N)=O)C1`?
KCNQ2 inh: inactive

Results for Cc1ccc(C(=O)Nc2ccnc(-c3cccnc3)n2)cc1 ?
KCNQ2 enhance: 0.05; KCNQ2 inh: inactive

What do the screens show for `CCN(CC)c1ccc(NC(=O)c2ccco2)cc1`?
KCNQ2 enhance: 2.4; KCNQ2 inh: inactive

Results for O=c1c(C=NCCN2CCNCC2)c(-c2ccccc2)[nH]n1-c1ccc([N+](=O)[O-])cc1 ?
KCNQ2 enhance: -7; KCNQ2 inh: -7*

What do the screens show for `COc1ccccc1NC(=O)c1ccc2c(c1)N(CC(=O)NC(C)(C)C)C(=O)C(C)(C)O2`?
KCNQ2 inh: inactive

What do the screens show for `Cc1ccc(CNC(=O)c2sc3nc4c(c(C(F)(F)F)c3c2N)CCC4)cc1`?
KCNQ2 inh: inactive

How did CC(C)Oc1cccc(-c2cc(C(=O)N3CCN(c4ncccn4)CC3)c3ccccc3n2)c1 do in these assays?
KCNQ2 enhance: -7.2; KCNQ2 inh: -7.2*

What do the screens show for `O=C(CNC(=O)N1CC(=O)Nc2ccccc21)NCCc1ccc(Cl)cc1`?
KCNQ2 enhance: 0.17; KCNQ2 inh: inactive

What do the screens show for `COC(=O)c1cc(OC)c(OC)cc1NC(=O)c1cc(C(C)(C)C)oc1C`?
KCNQ2 inh: inactive

What do the screens show for `CCc1ccc(OCC(=O)N2CCN(c3ccccn3)CC2)c(Br)c1`?
KCNQ2 enhance: 0.22; KCNQ2 inh: inactive

How did NS(=O)(=O)c1ccc(NCc2cc(Cl)ccc2OCc2ccc(F)cc2)cc1 do in these assays?
KCNQ2 enhance: 7.7*; KCNQ2 inh: inactive

How did Cc1cc(Cl)ccc1OCC(=O)NC(=S)Nc1ccccc1N1CCOCC1 do in these assays?
KCNQ2 inh: inactive

What do the screens show for `OC1(c2ccc(Br)cc2)CN(c2ccccc2)C2=[N+]1CCS2` (centres undefined)?
KCNQ2 enhance: -6; KCNQ2 inh: -6*

What do the screens show for `CCOC(=O)c1cc2c(ccn2-c2ccc(F)cc2)n1CC(=O)NC(C)(C)C`?
KCNQ2 enhance: -6.7; KCNQ2 inh: -6.7*

Results for COc1ccccc1N1CCN(c2nc(C)cc(C)c2C#N)CC1 ?
KCNQ2 enhance: -5.9; KCNQ2 inh: -5.9*

How did CCc1ccc2c(c1)C1(NN=C(c3cccc4ccccc34)S1)C(=O)N2 (centres undefined) do in these assays?
KCNQ2 enhance: -14; KCNQ2 inh: -14*

How did CN(C)CCOC(=O)c1ccc(COc2ccccc2Br)o1 do in these assays?
KCNQ2 enhance: 1.3; KCNQ2 inh: inactive

What do the screens show for `COc1ccc(Cc2nnc(NC(=O)Nc3ccccc3F)s2)cc1OC`?
KCNQ2 inh: inactive

Results for CSc1ccc(/C=C/C(=O)c2c(O)cc(C)oc2=O)cc1 ?
KCNQ2 inh: inactive

Results for O=C(C(Cc1ccccc1)n1cccc1)N1CCN(c2cccc(Cl)c2)CC1 (centres undefined) ?
KCNQ2 enhance: -5.8; KCNQ2 inh: -5.8*

How did CC(C)Cc1nnc(NC(=O)Cc2ccc([N+](=O)[O-])cc2)s1 do in these assays?
KCNQ2 enhance: 1.5; KCNQ2 inh: inactive

Results for Clc1ccc2nc(N3CCNCC3)nc(-c3ccccc3)c2c1 ?
KCNQ2 enhance: -5.9; KCNQ2 inh: -5.9*

Results for O=C(NC(=S)Nc1nc2ccccc2s1)c1ccco1 ?
KCNQ2 enhance: 8.1*; KCNQ2 inh: inactive

How did COc1ccccc1C(=O)NNC(=O)c1ccc(Br)cc1 do in these assays?
KCNQ2 enhance: 0.53; KCNQ2 inh: inactive

Results for CC1Cc2cc(S(=O)(=O)N3CCN(c4ccccc4)CC3)ccc2N1C(=O)C1CC1 (centres undefined) ?
KCNQ2 enhance: 0.79; KCNQ2 inh: inactive

Results for CC(Cn1cncn1)C(=O)N1CCN(S(=O)(=O)c2ccccc2)CC1 (centres undefined) ?
KCNQ2 enhance: 0.04; KCNQ2 inh: inactive

What do the screens show for `CCc1nnc(SCC(=O)Nc2ccc(F)cc2)o1`?
KCNQ2 enhance: 1.1; KCNQ2 inh: inactive

How did CC1(C)Cc2c(C#N)c(NCc3ccco3)nc(-c3ccco3)c2CO1 do in these assays?
KCNQ2 enhance: 0.49; KCNQ2 inh: inactive

Results for CCOC(=O)c1c(NC(=O)c2ccccc2C(=O)O)sc2c1CCC2 ?
KCNQ2 enhance: 1.7; KCNQ2 inh: inactive

What do the screens show for `COc1ccc2cc(CCN3C(=O)c4ccccc4C3=O)c(=O)[nH]c2c1`?
KCNQ2 enhance: 1.5; KCNQ2 inh: inactive

Results for COc1ccc(C2=NS(=O)(=O)N(C)C(C(=O)N3CCCCC3)=C2)cc1OC ?
KCNQ2 enhance: 0.39; KCNQ2 inh: inactive

How did CC(C)OCCCn1c(=O)c2ccccc2n2c(CCC(=O)O)nnc12 do in these assays?
KCNQ2 enhance: 1.6; KCNQ2 inh: inactive

How did CC12CCC(=O)N1C(C(=O)Nc1cc(C(F)(F)F)ccc1N1CCCCC1)CS2 (centres undefined) do in these assays?
KCNQ2 enhance: -6; KCNQ2 inh: -6*

Results for OCCN1CCN(c2nc(-c3ccccc3)c3cc(Cl)ccc3n2)CC1 ?
KCNQ2 inh: inactive

Results for COCCn1cc(C(=O)NCc2ccco2)c2c3ccccc3n(C)c2c1=O ?
KCNQ2 enhance: 0.07; KCNQ2 inh: inactive

What do the screens show for `COc1ccc(NC(=O)NCCN2CCN(c3cc(OC)ccc3OC)CC2)cc1`?
KCNQ2 enhance: 0.02; KCNQ2 inh: inactive

How did O=C1c2ccccc2C(=O)N1CC1c2ccccc2CCN1C(=O)C1CCCCC1 (centres undefined) do in these assays?
KCNQ2 enhance: -6.9; KCNQ2 inh: -6.9*

Results for CC(C)CCSc1nc(N2CCOCC2)c2c(c1C#N)CC(C)(C)OC2 ?
KCNQ2 enhance: -6.5; KCNQ2 inh: -6.5*

Results for CC(CC(=O)NC(C)c1ccc2c(c1)OCCO2)c1ccccc1 (centres undefined) ?
KCNQ2 enhance: 9.3*; KCNQ2 inh: inactive

What do the screens show for `C=CCn1c(=O)c(C(=O)Nc2ccccc2S(N)(=O)=O)c(O)c2ccccc21`?
KCNQ2 enhance: 5.7*; KCNQ2 inh: inactive

Results for CC(NC(=O)Cc1ccccc1)c1ccc(F)cc1 (centres undefined) ?
KCNQ2 enhance: 1; KCNQ2 inh: inactive

What do the screens show for `COc1ccc(S(=O)(=O)N2CCCOC2CNC(=O)C(=O)NCc2ccccn2)cc1` (centres undefined)?
KCNQ2 inh: inactive

Results for CCOC(=O)c1ccc(NC(=O)COc2ccc(S(=O)(=O)NC(C)CC)cc2)cc1 (centres undefined) ?
KCNQ2 enhance: 1; KCNQ2 inh: inactive

What do the screens show for `Cc1cccc(NC(=O)c2cccc(S(=O)(=O)NCc3ccccc3)c2)n1`?
KCNQ2 inh: inactive

What do the screens show for `Cc1csc(=O)n1CC(=O)OCc1nnc(-c2ccccc2)o1`?
KCNQ2 inh: inactive

How did CC1(C)Cc2ccccc2-c2nc(-c3ccccc3)oc(=O)c21 do in these assays?
KCNQ2 enhance: -7.9; KCNQ2 inh: -7.9*

Results for Nc1cc(-c2ccc(Cl)cc2)nn1S(=O)(=O)c1cccc2nsnc12 ?
KCNQ2 enhance: 5.1; KCNQ2 inh: inactive

What do the screens show for `c1ccc(-c2nnc(-c3c[nH]c4ccccc34)nc2-c2ccccc2)cc1`?
KCNQ2 enhance: -6.8; KCNQ2 inh: -6.8*

How did Oc1ccccc1CN(Cc1ccco1)CC(O)COCc1ccc(Cl)cc1 (centres undefined) do in these assays?
KCNQ2 enhance: -6.1; KCNQ2 inh: -6.1*
